Screening results from PubChem.
An excerpt weighted towards active compounds, which were near 3.2% of everything screened.
HGIII-sPLA2 inh = human group III sPLA2 inhibitors, primary screen, biochemical, QFRET, BODIPY PC-A2 liposome substrate | QFRET BODIPY PC-A2 liposome hydrolysis, fluorescence | inhibition, % at 12.2 µM | 370,000 tested, 0.56% active;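 active = inhibition above mean plus 3 SD of compounds lying within the high and low control bounds, cut at about 19% in these data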;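 also: 0% = median of test compound wells and 100% = no enzyme DMSO wells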
Target sequence (Q9NZ20 whole entry, looked up): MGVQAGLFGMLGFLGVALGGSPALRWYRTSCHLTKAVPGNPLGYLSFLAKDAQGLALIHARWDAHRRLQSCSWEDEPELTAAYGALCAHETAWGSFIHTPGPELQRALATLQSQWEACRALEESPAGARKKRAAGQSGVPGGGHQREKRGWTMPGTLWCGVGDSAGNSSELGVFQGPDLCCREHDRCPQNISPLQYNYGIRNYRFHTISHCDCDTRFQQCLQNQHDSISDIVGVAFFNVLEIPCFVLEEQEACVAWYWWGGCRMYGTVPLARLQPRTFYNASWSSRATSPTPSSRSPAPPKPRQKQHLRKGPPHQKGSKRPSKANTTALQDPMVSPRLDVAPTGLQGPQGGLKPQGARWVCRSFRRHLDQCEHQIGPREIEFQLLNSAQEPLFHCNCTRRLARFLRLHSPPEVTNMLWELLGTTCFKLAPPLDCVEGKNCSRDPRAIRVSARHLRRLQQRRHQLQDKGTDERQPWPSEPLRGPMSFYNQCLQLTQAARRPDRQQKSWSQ
bovine MsrA act = bovine MsrA enzyme activators, primary screen, biochemical, absorbance, HTS. Methionine sulfoxide reductase A (Bos taurus). purified bovine MsrA, absorbance read-out. activation, % at 10.6 µM. 360,000 tested, 0.3% active. AID 602163, 2012; in the data active = activation above about 7.5%;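 also: 0% = vehicle and 100% = reference activator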
MsrA inhibitor = bovine MsrA enzyme inhibitors, primary screen, biochemical, absorbance, HTS | inhibition, % at 15.5 µM | 360,000 tested, 0.75% active | purified bovine MsrA, absorbance read-out; in the data active = inhibition above about 4.5%;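 also: 0% = vehicle wells with enzyme and 100% = reference inhibitor wells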
rCAG RNA binder = binders of r(CAG) RNA repeats, primary screen, biochemical, fluorescence | r(CAG) RNA repeat, TO-PRO-1 dye displacement fluorescence | inhibition, % at 3 µM | 370,000 tested, 1.3% active | AID 651821, 2012;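 active = inhibition above the plate cutoff, the mean of all test compounds on that plate plus 3 SD, cut at about 35% in these data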;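 also: 0% = DMSO alone and 100% = 100 µM mitoxantrone as full dye displacement; higher means more dye released from RNA so lower well fluorescence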
PG9 Ab binder = binders of HIV-1 gp120 antibody PG9, primary screen, biochemical, TR-FRET; HIV-1 gp120 / PG9 antibody interaction; TR-FRET gp120-PG9 antibody binding; inhibition, % at 6.7 µM; 360,000 tested, 0.43% active; in the data active = inhibition above about 8.5%
PG9 binder conf = binders of anti-gp120 antibody PG9, confirmation, biochemical, TR-FRET | AID 651571, 2012 | shares compounds with PG9 Ab binder | inhibition, % at 6.7 µM | TR-FRET PG9 antibody binding | 1,500 tested, 90% active; in the data active = inhibition above about 9%
PGV04 Ab binding = binders of control antibody PGV04, counter-screen for PG9 antibody binder project, biochemical, TR-FRET, distinct HIV envelope site; shares compounds with PG9 Ab binder; TR-FRET PGV04 antibody-gp120 binding; inhibition, % at 6.7 µM; 1,500 tested, 95% active; AID 651604, 2012; in the data active = inhibition above about 9.5%
PG9 bind DR = small-molecule binders of antibody PG9, dose response, biochemical, TR-FRET, HIV-1 gp120 antibody; shares compounds with PG9 Ab binder; TR-FRET PG9 antibody-gp120 binding inhibition; IC50, µM; 95 tested, under 10 active; AID 651848, 2012; in the data active = IC50 below about 10 µM
PGV04 DR counter = binders of control antibody PGV04, dose response, counter-screen for PG9 antibody binder project, biochemical, TR-FRET, distinct HIV envelope site | shares compounds with PG9 Ab binder | TR-FRET binding to control antibody PGV04 | IC50, µM | 95 tested, 20% active | AID 651937, 2012
PG126 DR counter = binders of control antibody PG126, dose response, counter-screen for PG9 antibody binder project, biochemical, TR-FRET, distinct HIV envelope site; shares compounds with PG9 Ab binder; TR-FRET binding to antibody PG126, counterscreen; IC50, µM; 95 tested, 20% active; AID 651939, 2012
Numbers without * were called inactive; i = inactive; x = no result shown. Rule as the data show it, unless noted: active = IC50 below about 9 µM; inactive = the rest.

SMILES	HGIII-sPLA2 inh	bovine MsrA act	MsrA inhibitor	rCAG RNA binder	PG9 Ab binder	PG9 binder conf	PGV04 Ab binding	others
O=C(CSc1nc2ccccc2n1CCc1ccccc1)N1CCOCC1	6	-1	1	3	0	x	x
COC(=O)C1CN(Cc2ccc(F)cc2)CCS(=O)(=O)N1Cc1cn(Cc2ccc(Cl)cc2)nn1 (centres undefined)	-9	x	x	6	x	x	x
CC(C(=O)NCc1ccco1)n1nc(-c2ccccc2)c2cc(Cl)ccc21 (centres undefined)	-2	-6	0	1	9.9*	14*	22*
COC(=O)[C@]12C[C@H](CC(=O)NCCC(C)C)C(=O)N(CCc3ccc(OC)c(OC)c3)C1=C[C@H](C(C)C)O[C@@H]2C1CC1	5	x	x	3	x	x	x
COc1ccc2nc(SCC(=O)NC3CCCC3)c(C)cc2c1	3	0	-1	-3	34*	26*	33*
Cc1cccc(NC(=O)CSc2cccc[n+]2[O-])c1C	2	-2	1	1	16*	9.3*	11*
COc1ccc(-c2csc(-n3ncc(C(=O)O)c3C(F)(F)F)n2)cc1	-9	-2	0	5	16*	22*	36*
CCc1c(O)nc(SCC(=O)Nc2ccccc2OC)n(-c2ccccc2C)c1=O	5	0	2	14	0	x	x
COc1ccc2c(c1)c1nc3n(c(=O)c1n2CC(=O)Nc1ccccc1)CCCS3	0	-6	0	5	13*	26*	36*
CN(C)CCCN1C(=O)C(O)=C(C(=O)c2cc3ccccc3o2)C1c1ccccn1 (centres undefined)	-2	-2	0	3	26*	40*	51*
C=CS(=O)(=O)N(Cc1nnn(Cc2ccccc2)c1Br)[C@@H](CC(C)C)C(=O)OC	9	x	x	0	x	x	x
CCn1c2c(c3cc(Br)ccc31)CCC/C2=N\O	8	0	0	8	16*	20*	32*
Cc1ccc(NC(=O)COC(=O)c2ccc(-n3cccn3)cc2)cc1C	-2	-3	0	1	13*	18*	29*
COc1ccc(Cn2cc(COC(=O)NCCc3c[nH]c4ccccc34)nn2)cc1	-75	x	x	6	x	x	x
COc1ccc(C[N+]2=C(N)NC3=C4CCCCC4n4c(=O)n(-c5ccccc5)c(=O)n4C3C2)c(OC)c1 (centres undefined)	13	x	x	16	x	x	x
O=C(N/N=C/c1ccc([N+](=O)[O-])o1)c1cc(-c2ccc(-c3ccccc3)cc2)nc2ccccc12	0	0	1	23	-2	x	x
O=c1cc(CSc2ccccc2)[nH]c2ccccc12	-1	-1	0	1	0	x	x
CC(=O)Nc1ccc(NC(=O)COc2ccc(-c3ccc(C#N)cc3)cc2)cc1	8	-7	0	3	9.0*	12*	18*
O=C(CN(CCc1ccccc1)S(=O)(=O)c1ccc(F)cc1)N1CCOCC1	-5	x	x	5	x	x	x
O=C(c1ccc(-c2nc3ccccc3s2)o1)N1CCN(c2ccccc2O)CC1	-13	-2	3	4	0	x	x
CCSc1nnc(NC(=O)CCCOc2ccc(C)cc2)s1	-7	-13	-1	-4	21*	13*	49*
O=C(N=Nc1c(O)[nH]c2ccccc12)Nc1ccccc1	4	-1	3	2	-3	x	x
